This is a sample that favours compounds with a hit; in the whole collection about 1% have one here.
hERG WT inh: inhibitors of human wildtype KCNH2 potassium channel | Q12809 | U2OS, BacMam KCNH2, thallium flux FluxOr; hits give low values | activity change, % at 1.84 µM | 0.37% of 340,000 active;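 active = maximum activity change below -70%; inconclusive = maximum activity change between -70% and -50%; inactive = maximum activity change above -50%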; note: % is set by controls: 0 for no effect and ±100 for the full control effect
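U2OS cells were transduced with wild-type KCNH2 virus (2.03 x 10^8 / mL) for 4 h at room temperature, then cultured overnight at 37 C. Thallium flux was read with FluxOr dye. Rate constants were normalized to DMSO controls.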
KCNH2 3.1 block: blocks the human KCNH2 3.1 channel isoform | U2OS KCNH2 3.1, thallium flux FluxOr; hits give low values | activity change, % (tested at about 1.8 µM) | 0.95% of 340,000 active | AID 720553;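 active = maximum activity change below -70%; inconclusive = maximum activity change from -70% to -50%; inactive = maximum activity change above -50%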;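 note: thallium influx rate constant from kinetic fluorescence after stimulation buffer; % is set by controls: 0 for no effect and ±100 for the full control effect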
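Steps: virus added to U2OS suspension (4 h, RT, dark); medium with 10% FBS added, cells plated, 37 C overnight; FluxOr/Red40 loading buffer 45 min RT; stimulation buffer, 2 min kinetic read; rate constant normalized.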
TRPML1 agonist: activates the human TRPML1 channel; Q9GZU1; 0.12% of 410,000 active; activation, % (concentration not given with the values); TRPML1-expressing cells, Ca2+ dye fluorescence, FDSS; in the data active = activation above about 50%; inconclusive = mostly about 30% to 49%; note: 0% is about no effect
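Kinetic FDSS Ca2+ read in Tet-induced TRPML1-DL cells (ABD Ca8 dye plus quencher, 45-90 min RT loading): baseline, then compound, then 110 s agonist window; EC80 agonist 54-4 at 4uM final added afterwards for a 110 s antagonist window.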
GRP78 ERSR act: inducers of ER stress response in human glioma cells | 0.02% of 420,000 active | Potency, µM, for the others: at the top dose activation, actives largely listed as activators | U87-MG GRP78 promoter luciferase reporter, 16 h; active = well fitted activation curve with a large enough effect; inconclusive = small, poorly fitted or top-dose-only effect; inactive = no such curve, though single readings can be large or run the other way; note: potency is the fitted concentration of half-maximal effect; series mostly up to about 76 µM; % of control where 0% means no effect; nearly all actives have a fitted effect of over 35% in size
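Stably transfected U87-MG human glioma cells carrying a GRP78-based luminescent sensor were seeded at 1000 cells/well, pin-dosed with compounds and incubated 16 h. Luciferase reagent was then added, and end-point luminescence was read after 10 min at room temperature.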
TRPML1 inh: blocks the human TRPML1 channel; activity change, negative = inhibition, % (test concentration not listed); Q9GZU1; 0.02% of 390,000 active; TRPML1-inducible cells, Ca2+ dye fluorescence, FDSS; hits give low values; inhibition of EC80 agonist-evoked calcium signal; in the data active = activity change below about -50%; inconclusive = between about -30% and that limit;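 note: stimulus is agonist 54-4 at its EC80 concentration; % is set by controls: 0 for no effect and ±100 for the full control effect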
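TRPML1-DL cells, Tet-induced overnight (~16 h, 37 °C) at 1,500 cells/well, were loaded with Ca8 no-wash dye plus quencher for 45-90 min at room temperature. Compounds were pinned during FDSS kinetic reading; agonist 54-4 at EC80 (4 uM final) then added.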
TSG101-PTAP inh: blocks PTAP/TSG101 interaction to inhibit HIV-1 budding | Q99816 | Fluorescence polarization, FITC-PTAP peptide / Tsg101 binding | Potency, µM (doses to about 115 µM), inactives show at the top dose activity change, negative = inhibition, usual class: inhibitors | 340,000 tested, under 10 active | AID 493005; active = well fitted inhibition curve with a large enough effect in the main read-out, with a control signal flat, not every such curve was filed as active; inconclusive = small, poorly fitted or top-dose-only effect, or effect the other way, or a change in a side signal; inactive = no such curve, though single readings can be large or run the other way; note: potency is the fitted concentration of half-maximal effect; % of control where 0% means no effect
Target sequence (Q99816 whole entry, looked up): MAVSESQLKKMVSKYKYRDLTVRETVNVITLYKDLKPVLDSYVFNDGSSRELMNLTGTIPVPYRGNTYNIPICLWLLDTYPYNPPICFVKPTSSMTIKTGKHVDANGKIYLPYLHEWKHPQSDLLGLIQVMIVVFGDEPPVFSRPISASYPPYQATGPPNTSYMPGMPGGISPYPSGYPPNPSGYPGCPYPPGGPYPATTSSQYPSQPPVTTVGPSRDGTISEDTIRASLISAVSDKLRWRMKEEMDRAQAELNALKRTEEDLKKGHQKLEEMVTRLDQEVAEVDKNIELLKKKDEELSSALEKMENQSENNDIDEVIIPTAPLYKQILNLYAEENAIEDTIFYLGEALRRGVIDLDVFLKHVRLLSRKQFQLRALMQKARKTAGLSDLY
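Fluorescence anisotropy tracks displacement of a FITC-tagged PTAP peptide (50 nM) from the Tsg101 binding domain (10 uM), following a 20 min room-temperature incubation at pH 7.5.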
* marks the source's active call; other numbers are inactive results; ? = inconclusive; nt = no result shown.

SMILES	hERG WT inh	KCNH2 3.1 block	TRPML1 agonist	GRP78 ERSR act	TRPML1 inh	TSG101-PTAP inh
NC(=O)c1ccccc1[N+](=O)[O-]	4.0	-5.4	-0.8	-3.8%	2.3	0.0%
CN(C)S(=O)(=O)c1cccc(-c2nn(-c3ccccc3)cc2/C=C(\C#N)c2nc3ccccc3[nH]2)c1	6.0	-75.6*	-0.1	-4.5%	-5.4	-0.2%
NNC(=O)c1ccc([N+](=O)[O-])c(CS(=O)(=O)c2ccc(Cl)cc2)c1	1.1	-98.9*	-0.3	-4.8%	-3.9	-0.9%
CN(C)Cc1c(C(=O)N/N=C/c2cccc(OCc3ccc(F)cc3)c2)nnn1-c1nonc1N	14.7	-3.3	-0.5	0.8%	15.4	-2.3%
Cc1[nH]c2ccc(C(=O)N3CCN(c4ccccc4Cl)CC3)cc2c1C	-78.4*	-30.4	0.1	-2.7%	-1.1	-8.0%
O=[N+]([O-])c1ccccc1N/N=C/c1ccccc1	-4.7	-82.7*	nt	4.1%	nt	-1.7%
O=[N+]([O-])c1ccc(O/N=[N+](\[O-])N2CCN(c3ccccc3)CC2)c([N+](=O)[O-])c1	nt	nt	1.5	-10.0%	44.6	nt
COc1cc(=O)n2c(c1C(=O)N(C)Cc1ccsc1)CCN(Cc1cnn(C)c1C)CC2	nt	nt	nt	-1.7%	nt	nt
COc1ccccc1-c1ccnc(-n2ncc(C(=O)N(C)C(C)c3nc(C)cs3)c2C2CC2)n1 (stereo not drawn)	nt	nt	nt	3.8%	nt	nt
COCCCNC(=S)Nc1ccc2c(c1)OCCO2	-87.7*	11.6	-0.3	0.4%	5.3	-3.1%
COC(=O)c1ccc2c(=O)n(Cc3ccco3)c(SCC(=O)Nc3ccc(C)c(Cl)c3)nc2c1	-18.3	-75.1*	-0.4	-5.6%	-3.8	-7.5%
COc1ccc(CN2CCN(Cc3cc4ccccc4o3)CC2CCO)c(F)c1 (stereo not drawn)	33.6	-43.3	2.0	-5.5%	-17.6	-2.6%
COc1ccc(CCN(C)C2CCCN(S(=O)(=O)c3ccc(C)cc3)C2)cc1OC (stereo not drawn)	-30.7	-83.4*	0.1	-5.2%	2.0	1.4%
Nc1ccccc1-c1nnc(-c2ccccc2N)n1N	3.3	-113.6*	-0.1	6.0%	5.8	-1.4%
COC1=CC(=Cc2c(N)n3nc(CC(=O)N4CCOCC4)sc3nc2=O)C=C(OC)C1=O	-3.0	-14.0	6.5	-6.3%	-11.0	?
CCOC(=O)N1CCN(Cc2ccc3c(c2)CN(C(=O)c2cc(-c4ccccc4)on2)CCO3)CC1	nt	nt	nt	-5.4%	nt	nt
Cc1cccc(C)c1NC(=O)CN	2.8	-14.8	-0.9	-0.2%	-4.5	-1.9%
CCOc1ccc2nc(N3CCCC(C(=O)N4CCN(CC)CC4)C3)sc2c1 (stereo not drawn)	5.8	-85.6*	-0.7	-2.3%	-0.5	-10.3%
COc1cccc(CNC(=O)c2c(OC)cc(=O)n3c2CCN(C(=O)c2ccc(Cl)cc2)CC3)c1	nt	nt	nt	-5.5%	nt	nt
CS(=O)(=O)N1Cc2ccccc2CC1C(=O)O (stereo not drawn)	-11.2	-95.0*	0.7	-3.5%	-9.1	-0.3%
CCN1CCCC1CNC(=O)c1cnn(-c2nccc(-c3cc4ccccc4o3)n2)c1C1CC1 (stereo not drawn)	nt	nt	nt	-4.6%	nt	nt
O=C(NCCc1nnc2n1CCN(Cc1c(F)cccc1F)CC2)c1ccc(F)cc1	nt	nt	nt	-0.6%	nt	nt
COc1ccc(NC(=O)NCCCN2CCN(c3cc(C)ccc3C)CC2)cc1	39.0	-91.6*	0.3	-4.4%	-0.3	-0.6%
OC1(c2ccc3c(c2)CN(Cc2ccco2)CCO3)CCN(c2ccccc2F)CC1	nt	nt	nt	1.0%	nt	nt
Cc1ccc2cc(CNC(C)CO)c(N3CCC(O)CC3)nc2c1 (stereo not drawn)	nt	nt	nt	-6.2%	nt	nt
CCOc1cccc2sc(N(CCCN(C)C)C(=O)c3ccc(S(=O)(=O)N4CCc5ccccc5C4)cc3)nc12	8.5	-17.2	-0.1	-0.9%	10.8	-1.7%

Screening results deposited in PubChem by National Center for Advancing Translational Sciences (NCATS).
